# Compounds with a hit are over-represented: about 19% of the library has one in this group of screens.
# HepG2 tox – HepG2 cytotoxicity, counter-screen for TGF-b inhibitors | HepG2 CAGA-GFP viability, ATP luminescence, 18 h | Potency, µM (top dose mostly 46.1 µM), for inactives: at the highest dose activity change, negative = cytotoxicity, usual class: cytotoxic | 410,000 tested, 0.76% active | AID 588856; note: potency is the fitted concentration of half-maximal effect
#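 HepG2 CAGA-GFP cells (1000/well, DMEM with 1% FBS) received compound, then TGF-beta at 500 pg/mL final, and were incubated 18 hours at 37 degrees C. Viability was read by CellTiter-Glo luminescence. Media-only wells were set as complete cell-killing and DMSO as no toxicity.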
# TDP1 cell CPT – DT40-hTDP1 cell growth loss with CPT; chicken DT40 Tdp1-/-;hTDP1 cells + 20 nM CPT, ATP luminescence, 48 h; Potency, µM (titrated, usually from 46.2 µM), for the others: top-dose activity change, negative = growth inhibition, usual class: inhibitors; 420,000 tested, 12% active; note: potency is the fitted concentration of half-maximal effect; % is set by controls: 0 for no effect and ±100 for the full control effect; nearly all actives have a fitted effect of over 55% in size
#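 Chicken DT40 Tdp1-/- cells stably complemented with human TDP1 were seeded at 400 cells/well in medium containing 20 nM camptothecin, exposed to pin-transferred compounds, and grown at 37 °C for at least 48 hr. Viability was read as ATP luminescence.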
# TGFb inhibitor – inhibitors of TGF-b signaling; HepG2 CAGA-GFP TGF-b/SMAD3 reporter, GFP fluorescence, 18 h; TGF-beta stimulated, 500 pg/mL final; Potency, µM (top dose mostly 46.1 µM), for inactives: top-dose activity, negative = inhibition, actives largely listed as inhibitors; 410,000 tested, 1.2% active; AID 588855; note: potency is the fitted concentration of half-maximal effect; % is set by controls: 0 for no effect and ±100 for the full control effect; nearly all actives have a fitted effect of over 65% in size
#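 GFP signal (ex488/em500-530) from TGF-beta-stimulated HEPG2 CAGA-GFP cells, 500 pg/mL final, 18 h at 37 degrees C in DMEM plus 1% FBS, normalized to unstimulated and DMSO-stimulated controls.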
# DT40 TDP1 no CPT – qHTS for Inhibitors of human tyrosyl-DNA phosphodiesterase 1 (TDP1): qHTS in cells in absence of CPT; DT40 Tdp1-/- hTDP1 cells, no CPT, ATP luminescence, 48 h; Potency, µM (doses to about 46.2 µM), without a hit: top-dose activity change, negative = growth inhibition, most hits filed as inhibitors; 420,000 tested, 15% active; AID 686978, 2013; note: potency is the fitted concentration of half-maximal effect; % is set by controls: 0 for no effect and ±100 for the full control effect; nearly all actives have a fitted effect of over 55% in size
#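 Chicken DT40 Tdp1-/- cells complemented with human TDP1, screened without camptothecin (DMSO vehicle only), 400 cells/well. Compounds pin-transferred, cells incubated at 37 °C for at least 48 hr. Growth read as ATP-dependent luminescence (CellTiter-Glo, 30 min at RT).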
# S-ASM inh – blocks human secretory acid sphingomyelinase; Potency, µM (series often up to 57.5 µM), inactives show top-dose activity change, negative = inhibition, actives largely listed as inhibitors; placental ASM, HMU-PC fluorogenic substrate, 60 min; AID 504937; 340,000 tested, 0.006% active; P17405; note: potency is the fitted concentration of half-maximal effect
# Target sequence (P17405 47-631 limits assumed): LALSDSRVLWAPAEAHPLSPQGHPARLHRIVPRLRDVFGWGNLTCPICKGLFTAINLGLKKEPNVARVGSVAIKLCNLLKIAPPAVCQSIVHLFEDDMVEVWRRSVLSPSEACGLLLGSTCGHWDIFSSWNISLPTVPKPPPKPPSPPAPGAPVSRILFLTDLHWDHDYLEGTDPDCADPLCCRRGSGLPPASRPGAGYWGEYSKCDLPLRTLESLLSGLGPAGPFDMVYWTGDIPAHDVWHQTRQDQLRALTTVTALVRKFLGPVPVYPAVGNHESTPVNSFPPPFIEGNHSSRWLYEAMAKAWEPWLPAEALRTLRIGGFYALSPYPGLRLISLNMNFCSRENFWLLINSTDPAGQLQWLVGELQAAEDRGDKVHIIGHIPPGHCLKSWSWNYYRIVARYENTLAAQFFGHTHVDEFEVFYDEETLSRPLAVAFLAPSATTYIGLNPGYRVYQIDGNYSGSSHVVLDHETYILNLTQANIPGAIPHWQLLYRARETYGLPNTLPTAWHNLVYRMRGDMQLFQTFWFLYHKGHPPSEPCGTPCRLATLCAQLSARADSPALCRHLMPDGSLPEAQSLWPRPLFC
#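 Steps: dispense placental human ASM, pin compound, wait 10 min at room temperature, add HMU-PC0 substrate at 9 uM final, incubate 60 min at 37 °C, add stop solution raising pH to 10, read fluorescence.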
# IL-1B inflam inh – inflammasome signaling inhibition, IL-1 beta readout; THP-1 LPS/ATP IL-1B secretion, AlphaLISA, 16 h; hits give low values; activity change, % at 57.5 µM; 360,000 tested, 4.7% active; AID 743279; in the data active = activity change below about -50%; inconclusive = mostly about -30% to -49%; note: % is set by controls: 0 for no effect and ±100 for the full control effect
#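 THP-1 cells pretreated 1 hr with compounds (up to 57.5 uM final), then stimulated with LPS (250 ng/mL final) plus ATP (1.25 mM final); secreted IL-1B measured by AlphaLISA after 16 hr, decreased signal indicating inhibition.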
# Numbers without * were called inactive; i = inactive; u = inconclusive; x = no result given; ! = not active in a repeat; [ ] = another dose, or the depositor's remark. Unless noted, calls come from the whole dose curve; as a rule, active = well fitted curve in the direction sought with a large enough effect; inconclusive = small, poorly fitted or top-dose-only effect, or another doubt; inactive = no such curve, though single readings can be large; an effect the other way counts as inactive or inconclusive.
SMILES,HepG2 tox,TDP1 cell CPT,TGFb inhibitor,DT40 TDP1 no CPT,S-ASM inh,IL-1B inflam inh
CCCCN1CC(COCc2ccccc2)Oc2cccc(Oc3ccccc3)c2S1(=O)=O (configuration not stated),-4%,u,-13%,18µM*,-11%,0
CCCN(CCC)C(=O)CSc1nc2ccccc2c(=O)n1C1CCCC1,-7%,13µM*,u,13µM*,-6%,0
CCOc1ccc(NC(=O)CC2C(=O)N(c3ccccc3)C(=O)N2CCc2sccc2C)cc1 (configuration not stated),-22%,15µM*,u,18µM*,x,x
COc1ccc(CN(C(=S)Nc2ccccc2)C2CC(=O)N(c3ccc(F)cc3)C2=O)cc1 (configuration not stated),-18%,u,0%,u,-4%,9
COc1ccc(OC)c(/C=C2\SC(N3CCCC(C)C3)=NC2=O)c1 (configuration not stated),-7%,16µM*,0%,21µM*,73%,-59*
CCc1cc2c(cc3c(=O)n(CC(=O)NC4CCC(C)CC4)nc(CC)n32)s1 (configuration not stated),2%,u,u,u,x,x
COc1ccccc1CNC(=O)Cn1c(=O)oc2cc(S(=O)(=O)NCc3ccccc3)ccc21,-18%,10µM*,-18%,18µM*,x,x
Cc1ccsc1C(=O)N1CCC1(C)C(=O)Nc1ccc2c(c1)OCCO2 (configuration not stated),-5%,-23%,39%,u,x,-7
COC(=O)c1ccc(NC(=S)N2CCN(Cc3ccc(Cl)cc3)CC2)cc1,-36%,u,0%,16µM*,-4%,14
O=c1[nH]c(-c2ccccc2)ncc1OCc1ccccc1,9%,13µM*,-2%,-22%,-1%,-7
Cc1coc2c1c(C)cc1oc(=O)cc(C)c12,-10%,19%,-2%,6%,x,x
Cc1ccc(/C=C/C2=NN(C)C(=O)CC2)cc1,10%,-2%,14%,u,-1%,-18
CCOC(=O)Nc1ccc2c(CNC(C)c3ccccc3OC)cc(=O)oc2c1 (configuration not stated),-10%,u,-15%,23µM*,-4%,-7
COc1cccc2cc(C(=O)N3CCN(C(=O)c4ccco4)CC3)c(=O)oc12,1%,5%,-6%,1%,4%,10
CC(=O)NCCc1nc2ccccc2n1CCCCOc1ccc(Cl)cc1,-41%,21µM*,u,15µM*,x,x
Cc1cccc(NC2=Nc3ccccc3N3C2=Nc2c(c(C)nn2-c2ccccc2)C3c2ccc(O)c(O)c2)c1 (configuration not stated),-99%,u,u,u,80%,-15
Cc1csc(NC(=O)CN2C(=O)COc3ccc(Cl)cc32)n1,5%,-15%,-2%,-28%,-1%,1
COc1ccc(NC(=O)Cn2ncc3c2-c2ccccc2OC3)cc1Cl,-7%,u,u,15µM*,x,x
CC(=NCc1ccccc1)c1ccc(O)cc1O,-2%,-1%,-6%,u,x,-16
COc1ccc(-c2n[nH]c3c2CN(C(=O)c2ccccc2)CC3)cc1,-1%,u,-2%,-21%,-1%,36
CC(C)(C)c1ccc(C(=O)NCC(c2cccs2)S(=O)(=O)c2cccs2)cc1 (configuration not stated),-16%,u,-7%,u,x,x
COc1ccc(NC(=O)C2CCN(C(=O)c3ccc(OC)cc3)CC2)cc1,0%,15µM*,14%,u,3%,13
CCOc1ccc(/C=C/c2cc[n+](C)c3ccccc23)cc1OCC,-4%,u,6%,u,x,x
O=C(CN1C(=O)c2cccc3cccc1c23)N1CCc2ccccc2C1,-22%,21µM*,-10%,12µM*,68%,-14
CCC(=O)Nc1ccc(C(=O)COC(=O)Cc2ccsc2)cc1,-3%,-16%,-1%,0%,6%,3
SMILES,HepG2 tox,TDP1 cell CPT,TGFb inhibitor,DT40 TDP1 no CPT,S-ASM inh,IL-1B inflam inh
O=C(NCCCN1CCOCC1)c1cc2c([nH]c3ccccc32)c(-c2cccc(Br)c2)n1,-55%,8.2µM*,u,8.2µM*,32%,-73*
CCCNC(=O)NC(=O)CN1C(=O)NC(C)(c2ccc3ccccc3c2)C1=O (configuration not stated),-4%,-10%,2%,-26%,-1%,12
Cc1cc(NC(=O)CSc2nnc(CNc3ccc(F)cc3)n2C2CCCCC2)no1,2%,10µM*,u,u,1%,-9
Oc1ccc(-c2csc(Nc3ncccn3)n2)c(O)c1,-4%,-14%,-20%,-14%,-1%,-21
Cc1ccc(SCCNC(=O)c2ccc(C)c(S(=O)(=O)Nc3ccccc3C)c2)cc1,-34%,u,u,22µM*,-10%,-67*
CCOC(=O)c1ccc(NC(=O)CC(C)n2nc(C)cc2C)cc1 (configuration not stated),-5%,u,-22%,u,x,x
Cc1cc(C)c(/C=C/c2onc(C)c2S(=O)(=O)N2CCC(C(=O)N3CCN(c4ccccc4)CC3)CC2)c(C)c1,-3%,16µM*,3%,13µM*,x,x
CCCc1cc2c(=O)c(-c3ccc4c(c3)OCCO4)coc2cc1OS(C)(=O)=O,-3%,u,-8%,u,-3%,-54*
Cc1cc(C(F)(F)F)nc(SCCN2CCCCC2)c1C#N,-28%,-9%,-18%,-9%,-1%,10
O=C(CNC(=O)c1ccc(S(=O)(=O)N2CCCC2)cc1)N/N=C/c1c(Cl)cccc1Cl,-23%,u,-13%,u,-8%,-58*
COc1ccccc1C(=O)N1CCN(c2nc3cc(C)cc(C)c3cc2C#N)CC1,-4%,23µM*,-2%,21µM*,x,-9
CC(C(=O)NC1CCCC1)n1c(C2CCCC2)nc2ccccc21 (configuration not stated),x,-27%,x,-19%,x,-5
O=c1c(-c2ccc(F)cc2)nc2cnc(N3CCOCC3)nc2n1C1CC1,x,3%,x,16%,x,x
COc1ccc(NC(=O)c2cccnn2)cc1,-9%,-17%,6%,-10%,-3%,-2
COc1ccccc1NC(=O)CSC1=Nc2ccccc2C2=NC(CCC(=O)NCc3ccco3)C(=O)N12 (configuration not stated),6%,15µM*,27%,16µM*,x,x

# Source: PubChem
